Screens (PubChem BioAssay)
PINK1 expr mod: PINK1 expression modulation | PINK1 immunofluorescence, high-content cytometry, 24 h | hit rate 0.2% among 410,000 | AID 624263 | Potency, µM (doses to about 76.6 µM), inactives show at the highest dose activation (PINK1 increase), actives largely listed as activators; active = well fitted activation curve with a large enough effect; inconclusive = small, poorly fitted or top-dose-only effect; cell line not stated here; note: % of control where 0% means no effect; nearly all actives have a fitted effect of over 65% in size
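Decision-based qHTS: stable cells, 24 h exposure to five compound concentrations, CCCP as control. Fixed cells stained for PINK1 plus nuclear, mitochondrial and cell markers, cytometer read.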
MCF10A rereplic: induces DNA re-replication in MCF 10a normal breast cells; MCF 10A DNA re-replication, Hoechst nuclear intensity, 48 h; Potency, µM (top dose mostly 46.1 µM), for the others: at the highest dose activity, positive = re-replication, hits mostly activators; hit rate 2.9% among 350,000; note: % of control where 0% means no effect; nearly all actives have a fitted effect of over 50% in size
SW480 rerep: induces DNA re-replication in SW480 colon adenocarcinoma cells; hit rate 1.8% among 340,000; SW480 DNA re-replication, Hoechst DNA content imaging, 48 h; Potency, µM (doses to about 46.1 µM), without a hit: top-dose re-replication activation, actives largely listed as activators; note: % of control where 0% means no effect; nearly all actives have a fitted effect of over 55% in size
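Image-based read-out: total Hoechst fluorescence of nuclei (405 nm excitation, 500-530 nm emission), with hits raising the fraction of high-intensity nuclei. SW480 colon cells incubated 48 hr with compounds at 37 C.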
KB-3-1 tox: kills parental KB-3-1 adenocarcinoma cells; AID 1347075; Potency, µM (top dose mostly 46.1 µM), hits mostly cytotoxic; KB-3-1 viability, CellTiter-Glo ATP luminescence, 72 h; hit rate 1.4% among 400,000; note: % is set by controls: 0 for no effect and ±100 for the full control effect; nearly all actives have a fitted effect of over 60% in size
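Screening of KB-3-1 cells (DMEM, 10% FBS, phenol-red free) ran from lowest to highest compound concentration; after 72 h at 37 °C viability was read luminescently and curves fitted.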
KB-V1 MDR tox: kills drug-selected multidrug resistant KB-V1 cells; KB-V1 MDR cells viability, CellTiter-Glo, 72 h; Potency, µM (titrated, usually from 46.1 µM), actives largely listed as cytotoxic; hit rate 3.4% among 400,000; AID 1347076; note: % is set by controls: 0 for no effect and ±100 for the full control effect; nearly all actives have a fitted effect of over 60% in size
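Cells of the MDR subline KB-V1 are plated, dosed with compound at multiple concentrations, and incubated 72 h at 37 degrees C; CellTiter-Glo is then added and luminescence read after 10 min.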
Numbers without * were called inactive; i = inactive; u = inconclusive; x = no result given; ! = not active in a repeat; [ ] = another dose, or the depositor's remark. An excerpt weighted towards active compounds, which were near 6.7% of everything screened. Unless noted, calls come from the whole dose curve; as a rule, active = well fitted curve in the direction sought with a large enough effect; inconclusive = small, poorly fitted or top-dose-only effect, or another doubt; inactive = no such curve, though single readings can be large; an effect the other way counts as inactive or inconclusive. Potency is the fitted concentration of half-maximal effect.

SMILES | PINK1 expr mod | MCF10A rereplic | SW480 rerep | KB-3-1 tox | KB-V1 MDR tox
CCCCn1c(N)c(N(CC)C(=O)c2ccc([N+](=O)[O-])c(C)c2)c(=O)[nH]c1=O | 2.4% | -3.0% | -4.5% | i | i
N#C/C(=N\Nc1cccc([N+](=O)[O-])c1)C(=O)c1ccc(Br)cc1 | 4.47µM* | u | 4.7% | 3.66µM* | 1.46µM*
COc1cccc(-c2ccc(NC(=O)C3CCCN(CCCn4nc(C)cc4C)C3)cc2)c1 (centres undefined) | 4.1% | u | 20.6µM* | u | i
O=C(Cc1c[nH]c2ccccc12)NCc1ccc(Cl)cc1 | 6.5% | u | 1.9% | i | i
CCCc1cc(CN2CCOCC2)c(O)c(CN2CCOCC2)c1O | -5.0% | 14.6µM* | u | i | u
Cc1ccc(/C=C/C(=O)c2ccccc(=O)c2O)c(C)c1 | -1.0% | u | u | 16.4µM* | 8.2µM*
O=c1[nH]c(-c2ccc(O)cc2)nc2scc(-c3cccs3)c12 | 0.7% | 7.31µM* | 11.8% | i | i
O=[N+]([O-])c1ccc(N=Nc2c(Cl)cc(O)cc2Cl)cc1 | u | u | u | 18.4µM* | i
COc1ccc(S(=O)(=O)NC2CCSc3ccccc32)cc1OC (centres undefined) | -0.5% | 0.7% | -4.2% | i | i
CNC(=O)OCc1nc(SSC(C)(C)C)n(C)c1COC(=O)NC | -5.8% | 2.91µM* | 4.11µM* | u | i
O=C(CN1C(=O)CC(c2ccco2)Sc2ccccc21)Nc1cccc(C(F)(F)F)c1 (centres undefined) | 0.5% | x | x | u | 20.6µM*
O=C(NCCN1CCC(n2c(=O)[nH]c3ccccc32)CC1)c1ccncc1 | -0.2% | x | x | u | u
C=C(C(=O)c1ccccc1)C(c1ccccc1)C(C)C(=O)c1ccccc1 (centres undefined) | -1.1% | u | u | u | u
COc1ccc(-c2csc(NC(=O)c3ccccc3NS(=O)(=O)c3ccc(F)c(F)c3)n2)cc1 | u | 13µM* | u | 5.17µM* | 4.11µM*
CCOc1cc(NC(=O)c2ccco2)c(OCC)cc1NC(=O)COc1ccccc1C | 5.6% | 2.06µM* | 10.2% | 14.6µM* | u
O=C(O)c1ccc(CNS(=O)(=O)c2ccc(Oc3ccccc3Cl)cc2)cc1 | 0.7% | u | 0.164µM* | i | i
CCCCN(CCCC)C(=O)CN(C)S(=O)(=O)c1ccc2c(c1)n(C)c(=O)c(=O)n2C | 0.7%[38.3 µM] | -8.5% | -5.1% | i | 11.6µM*
O=c1c2cnn(-c3ccccc3)c2ncn1CCc1ccccc1 | 4.3% | 14.9% | 235.1% | i | i
COc1cccc(-c2cc(C(=O)Nc3ccc(N(C)C(C)=O)cc3)c3cc(Br)ccc3n2)c1 | 0.2% | u | 29.7% | i | u
CCOc1cc(C(=O)N/N=C/C2CC=CCC2)cc(OCC)c1OCC (centres undefined) | u | u | 23.1µM* | i | i
O=[N+]([O-])c1cccc2nc3ccccc3c(NCCCn3ccnc3[N+](=O)[O-])c12 | -6.9% | u | u | i | 0.731µM*
Cc1ccc(S(=O)(=O)N(CC(=O)N=Nc2c(O)[nH]c3ccccc23)c2cccc(C)c2)cc1 | 1.8% | u | u | 20.6µM* | 20.6µM*
CCC1CCC/C1=N\NC(=O)c1ccccc1Cl (centres undefined) | -0.8% | u | -8.7% | i | i
Cc1nc2c(-c3ccc(F)cc3)c(C)nn2c(C)c1CCC(=O)N1CCC(Cc2ccccc2)CC1 | 2.7% | 20.6µM* | 1.4% | u | i
O=c1[nH]c(CN2CCN(S(=O)(=O)/C=C/c3ccccc3)CC2)nc2cc(Cl)ccc12 | -0.3% | 18.4µM* | u | 23.1µM* | u
SMILES | PINK1 expr mod | MCF10A rereplic | SW480 rerep | KB-3-1 tox | KB-V1 MDR tox
CC[C@@H](NCCCn1cnc2c(SC)ncnc21)c1ccccc1 | 0.4% | x | x | i | u
CCN1CCN(C(=O)c2cc(COc3ccc4ncccc4c3)on2)CC1 | 0.9% | 13.3% | -1.5% | i | 16.4µM*
Cc1cccn2c(=O)c3cc(C(=O)NCc4ccc(F)cc4)c(=N)n(CC4CCCO4)c3nc12 (centres undefined) | 1.2% | 15.2% | u | i | i
CCOC(=O)c1cc2c(=O)n3cccc(C)c3nc2n(CC(C)C)c1=NC(=O)c1ccco1 | 7.0% | u | u | i | i
Cc1cccc(-n2c(=O)c3ccccc3n(Cc3ccccc3)c2=O)c1 | 0.9% | x | x | i | i
OC(c1ccccc1)(c1nc(-c2ccc(Cl)cc2)cs1)C(F)(F)F (centres undefined) | 0.0% | x | x | i | i
COc1cc2c(cc1NC(=O)CSc1cccc[n+]1[O-])oc1ccccc12 | 0.6% | 14.7% | -7.0% | u | 11.6µM*
C=CCn1c(COc2ccccc2F)nnc1SCC(=O)Nc1cc2oc3ccccc3c2cc1OC | 2.9% | 11.7% | 4.4% | u | u
c1ccc(CCNc2ncnc3ccccc23)cc1 | 0.7% | 6.6% | 9.1% | u | u
Clc1ccc(-c2noc(CSc3nnc(-c4ccncc4)n3-c3ccccc3)n2)cc1 | -1.6%[38.3 µM] | u | u | i | 2.59µM*
Cc1ccc(NC(=O)c2cc(C)n(-c3ccccc3)c2C)cc1 | 15.3% | 3.26µM* | 3.0% | i | i
COc1ccc(NC(=O)C2CCCN(c3nccc(C)n3)C2)cc1 (centres undefined) | 0.8% | 14.9% | -18.7% | i | i
COc1cc(C(=O)Nc2nc(-c3cccs3)cs2)cc(OC)c1OC | x | u | -7.9% | i | i
O=C(CCc1ccccc1)N1CCc2c([nH]c3ccccc23)C1c1ccc(F)cc1 (centres undefined) | 1.1% | x | x | x | x
O=C1/C(=C/c2ccccc2)Oc2cc(OC(=O)N3CCOCC3)ccc21 | 1.6% | 10.1% | -5.0% | i | 20.6µM*
CCCn1c(N)c(N(CCOC)C(=O)c2ccc(N(C)S(=O)(=O)c3ccc(C)cc3)cc2)c(=O)[nH]c1=O | 3.3% | 0.1% | 26.0% | u | i
Cc1ccc(Cn2cnc3nc4c(cc3c2=O)CC(C)CC4)cc1 (centres undefined) | 0.7% | x | x | i | i
CCn1cc(C(=O)N2CCN(c3cccc(Cl)c3)CC2)c2cc(OC)c(OC)cc2c1=O | 3.3% | u | u | u | 20.6µM*!
O=C(N/C(=C/C=C/c1ccccc1)C(=O)N1CCCCC1)c1ccc([N+](=O)[O-])cc1 | 2.1% | 0.581µM* | -29.8% | i | i
O=C(c1ccccc1)c1cc([N+](=O)[O-])ccc1N1CCOCC1 | 4.1% | u | u | 1.16µM* | 1.16µM*
COC(=O)c1ccc(NC(=O)c2c(-c3ccccc3)c(-c3ccccc3)nn(C)c2=O)cc1 | 0.5% | x | x | x | x
Cc1cc(C(F)(F)F)nc(CCNC(=O)C2CCC(=O)N(Cc3cccc(F)c3)C2)n1 (centres undefined) | u | -3.7% | -3.3% | i | u
